{
  "source": "PubChem BioAssay (NCATS)",
  "note": "Inconclusive results are not listed. Entries that show only a call come without a potency. Active and inactive are the calls of the source. Calls follow the shape of the full dose curve; tested in HEK293 reporter line. Potency is read from the fitted curve at half-maximal effect.",
  "data": [
    {"test": "qHTS for Inhibitors of the Functional Ribonucleoprotein Complex (vRNP) of Lassa (LASV) Arenavirus: Viability assay - alamar blue signal for LASV Primary Screen (AID 1347083); also: nearly all actives have a fitted effect of over 80% in size", "conditions": "cell viability, alamar blue fluorescence (LASV minigenome counter-screen); series mostly up to 57.5 µM", "values": [
      {"smiles": "CC1=C[C@@H]2c3cccc4[nH]cc(c34)C[C@H]2N(C)C1", "Potency": "inactive"},
      {"smiles": "C=C1C(=O)[C@@]23C(CC[C@@H]1[C@H]2O)[C@@]12CO[C@]3(O)[C@@H](O)[C@@H]1C(C)(C)CC[C@@H]2O", "note": "(some centres undefined)", "Potency": "6.85 µM (active)"},
      {"smiles": "CCN1C[C@]2(C)CC[C@H](OC)[C@]34C5C[C@@H]6CC[C@@](O)(C5C(=O)O6)C(C13)[C@@H](OC(=O)c1ccccc1)C24", "Potency": "inactive"},
      {"smiles": "Clc1ccc(COC(Cn2ccnc2)c2ccc(Cl)cc2Cl)c(Cl)c1", "note": "(centres undefined)", "Potency": "inactive"},
      {"smiles": "C[C@@]12CCC(OS(=O)(=O)O)C[C@@H]1CCC1C2CC[C@]2(C)C(=O)CCC12", "note": "(some centres undefined)", "Potency": "inactive"},
      {"smiles": "C=C1C2C[C@]3(C4CC5[C@@]6(C)CC[C@H](O)[C@@]5(C3CC2=O)C4[N+]([O-])(CC)C6)[C@@H]1O", "note": "(some centres undefined)", "Potency": "inactive"},
      {"smiles": "C1CC[C@H]([C@@]23C[C@H](C[C@H]4CCCN[C@H]42)[C@@H]2CCCCN2C3)NC1", "Potency": "inactive"},
      {"smiles": "COC1=C[C@]23CCCN2CCc2cc4c(cc2[C@@H]3[C@@H]1O)OCO4", "Potency": "inactive"},
      {"smiles": "CN(C/C=C/c1ccccc1)Cc1cccc2ccccc12", "Potency": "inactive"},
      {"smiles": "CC(C)c1cnn2c(NCc3ccccc3)cc(N[C@@H](CO)[C@H](O)CO)nc12", "Potency": "0.485 µM (active)"},
      {"smiles": "CO[C@@H]1C(N(C)C(=O)c2ccccc2)C[C@H]2O[C@]1(C)n1c3ccccc3c3c4c(c5c6ccccc6n2c5c31)C(=O)NC4=O", "note": "(some centres undefined)", "Potency": "12.2 µM (active)"},
      {"smiles": "CCCOc1ccc2[nH]cc(C3=CCNCC3)c2n1", "Potency": "inactive"},
      {"smiles": "O=C1NCCc2[nH]c(-c3ccncc3)cc21", "Potency": "6.85 µM (active)"},
      {"smiles": "CCC1CN2CCC1CC2C(O)c1ccnc2ccccc12", "note": "(centres undefined)", "Potency": "inactive"}
    ]}
  ]
}
